# From PubChem BioAssay (NCATS)
# Results filed as inconclusive are left out. Active and inactive are the calls of the source. The call rests on the fitted dose curve; in most records, active means well fitted curve in the direction sought with a large enough effect; inconclusive means small, poorly fitted or top-dose-only effect, or another doubt; inactive means no such curve, though single readings can be large or run the other way.
# Molecular target: Metallo-beta-lactamase type 2 (Klebsiella pneumoniae) (UniProt C7C422)
# Experiment: qHTS to identify inhibitors of the New Delhi Metallo-beta-lactamase (NDM): assay validation screen against the NCATS LOPAC Collection (AID 1794843);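 further: nitrocefin turnover by NDM-1 measured as 485 nm absorbance at plateau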
# Details: NDM-1 enzyme, nitrocefin hydrolysis, absorbance 485 nm; series mostly up to 38.4 µM; activity change, negative = inhibition: at the top concentration
# From the text: Assay Submitter (PI): James Inglese Ph.D., Patricia Dranchak Ph.D., Mahesh Aitha Ph.D.
# Assay Development and Screening Technology Laboratory (ADST)
# National Center for Advancing Translational Sciences (NCATS), Rockville, MD
# National Institute of Health (NIH), Bethesda, Maryland
# The metallo-beta-lactamases (MBL) are a main antibiotic resistance mechanism evolved by bacteria. There is an urgent clinical need for MBL inhibitors to mitigate this growing threat. To support a machine-based learning study, qHTS has been used to experimentally test inhibitors identified by prediction tools.
# PROTOCOL TABLE (as described by Inglese et al., 2007)
# SEQUENCE No. (e.g., 1, 2, 3, etc.); […] (e.g., enzyme, Incubation, Reagent, etc.); VALUE; DESCRIPTION
# 1; NDM-1; 4 uL of 3 nM enzyme in 50 mM HEPES (pH 7.0), 1 uM Zn2SO4, 0.01% Tween20; Use BioRaptr to dispense into Aurora black, clear bottom low base 1536-well plates
# 2; Compounds; 23 nL; Use Pin Tool (Wako) to transfer DMSO control and library compounds in DMSO
# 4; Reagent; 2 uL of 50 uM nitrocefin
# 6; Detector; Absorbance at 485 nm (bandwidth = 5 nm, 25 flashes/well) on Tecan Infinity
# NOTES (numbers refer to sequence above)
# 1; Column 1 of each plate received assay buffer without enzyme and columns 2-48 received enzyme for a final assay concentration of 2 nM.
# 2; Control plate contained DMSO in columns 1, 2, 3, and 4.
# 3; Compound interaction with enzyme.
# 5; Substrate interaction with enzyme, plateau phase of kinetics.
# 6; Default reader settings were applied for absorbance read at 485 nm, bandwidth = 5 nm, 25 flashes/well.
# Inglese J, Shamu CE, Guy RK. 2007. Reporting data from high-throughput screening of small-molecule libraries. Nat Chem Biol. doi:10.1038/nchembio0807-438
# Yasgar A, Shinn P, Jadhav A, Auld D, Michael S, Zheng W, Austin CP, Inglese J, Simeonov A. 2008. Compound Management for Quantitative High-Throughput Screening. J Lab Autom 13:79 - 89. doi:10.1016/j.jala.2007.12.004
# On the % scale 0 is the no-effect control and ±100 the full control effect.
# Chain of Metallo-beta-lactamase type 2 (Klebsiella pneumoniae) (C7C422 whole entry, looked up): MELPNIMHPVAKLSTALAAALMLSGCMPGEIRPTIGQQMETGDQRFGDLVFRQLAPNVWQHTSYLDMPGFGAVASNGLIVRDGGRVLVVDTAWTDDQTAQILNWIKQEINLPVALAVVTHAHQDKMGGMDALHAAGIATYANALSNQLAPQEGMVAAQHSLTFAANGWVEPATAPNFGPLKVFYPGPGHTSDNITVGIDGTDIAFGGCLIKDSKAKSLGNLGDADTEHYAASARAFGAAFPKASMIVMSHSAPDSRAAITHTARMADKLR
row,SMILES,"activity change, negative = inhibition"
1,NC(N)=N[C@@H](CCC(=O)O)C(=O)O,-9.66% (inactive)
2,O=C(O)C1CCNCC1,-5.1% (inactive)
3,O=C(O)/C(=C/c1c(C(=O)O)[nH]c2cc(Cl)cc(Cl)c12)c1ccccc1,10.7% (inactive)
4,N[C@H](C(=O)O)[C@H](O)C(=O)O,0.247% (inactive)
5,CCCCCCCCCCC(C)(C)C(=O)Nc1c(OC)cc(OC)cc1OC,-10.5% (inactive)
6,Nc1ncnc2c1nc(Sc1ccc(Cl)cc1)n2[C@H]1OC2COP(=O)(O)O[C@@H]2C1O (stereo not given in full),-1.09% (inactive)
7,Cc1cc(Cn2cnc3c2C[C@@H](C(=O)O)N(C(=O)C(c2ccccc2)c2ccccc2)C3)ccc1N,-1.34% (inactive)
8,c1ccc2nc(C3=NCCN3)ccc2c1,2.69% (inactive)
9,CC(C)C[C@H](NC(=O)[C@H](O)[C@H](N)Cc1ccccc1)C(=O)O,-2.06% (inactive)
10,CN1C2CCC1CC(OC(c1ccccc1)c1ccccc1)C2 (stereo not given),-1.78% (inactive)
11,NC/C=C\C(=O)O,6.44% (inactive)
12,Nc1ncnc2c1nc(Br)n2C1OC2COP(=O)(O)O[C@@H]2C1O (stereo not given in full),-1.77% (inactive)
13,CCCCOc1cc(CC2CNC(=O)N2)ccc1OC (stereo not given),0.495% (inactive)
14,CCCn1c(=O)c2c(ncn2C)n(CCC)c1=O,6.2% (inactive)
15,O=c1[nH]c2ccccc2c2ccccc12,2.13% (inactive)
16,CC(=O)N[C@@H](Cc1c[nH]c2ccccc12)C(=O)OCc1cc(C(F)(F)F)cc(C(F)(F)F)c1,-1.09% (inactive)
17,CNc1cc(NS(=O)(=O)c2ccc(N)cc2)nc(NC)n1,18.4% (inactive)
18,COc1ccc(-c2cc3ncc(C)n3c(Nc3ncccc3C(N)=O)n2)cc1OC,-3.67% (inactive)
19,CC(N)(Cc1ccc(O)cc1)C(=O)O (stereo not given),0.602% (inactive)
20,CCN(c1nc(N)c(C(=O)N=C(N)N)nc1Cl)C(C)C,-0.996% (inactive)

row,SMILES,"activity change, negative = inhibition"
1,OCC1NCC(O)C(O)C1O (stereo not given),-0.247% (inactive)
2,Cc1nc(N=Nc2cc(S(=O)(=O)O)c3cc([N+](=O)[O-])cc(S(=O)(=O)O)c3c2)c(COP(=O)(O)O)c(C=O)c1O,-10.3% (inactive)
3,CNCCNS(=O)(=O)c1cccc2cnccc12,-10.2% (inactive)
4,NS(=O)(=O)c1cccc2c1c([N+](=O)[O-])cc1nc(O)c(O)nc12,-2.31% (inactive)
5,CN(C)CCCc1cc(C(=O)Nc2ccc(-c3ccncc3)cc2)ccc1O,40.3% (inactive)
6,OC1(c2ccc(Cl)cc2)CCN(Cc2c[nH]c3ccccc23)CC1,-1.65% (inactive)
7,COc1cc(/C=C(\C#N)C(=O)Nc2nnc(C(F)(F)F)s2)ccc1OCc1ccc(C(F)(F)F)cc1C(F)(F)F,0.0461% (inactive)
8,CCCCOC(=O)NS(=O)(=O)c1sc(CC(C)C)cc1-c1ccc(Cn2c(CC)nc3c(C)cc(C)nc32)cc1,-12% (inactive)
9,C[C@](Cc1ccc(O)c(O)c1)(NN)C(=O)O,-4.05% (inactive)
10,NCC(O)c1ccc(O)c(O)c1 (stereo not given),-8.92% (inactive)
11,CC[C@@H]1Cc2cc(O)ccc2C2=C1c1ccc(O)cc1C[C@H]2CC,-0.756% (inactive)
12,O=C(O)c1cc2cc(F)ccc2[nH]1,1.36% (inactive)
13,CC(=O)C(C)=O,-1.05% (inactive)
14,C=CCN1CCc2c(cc(O)c(O)c2Br)[C@@H](c2ccccc2)C1,-8.61% (inactive)
15,COc1cc(CC(=O)O)ccc1O,0.908% (inactive)
16,NC(=O)CC[C@H](N)C(=O)O,-1.29% (inactive)
17,COc1cc(C(O)CO)ccc1O (stereo not given),-0.121% (inactive)
18,CCCC(=O)NCCc1c2n(c3ccc(OC)cc13)CCCc1ccccc1-2,-3.08% (inactive)
19,O=C(OCCN1CCOCC1)C1(c2ccccc2)CCCCC1,-9.96% (inactive)
20,NOCC(=O)O,-8.38% (inactive)
